Among all 2,300 compounds or so, about 330 (14%) showed activity.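 How the source made its calls: active = median modified Z-score above 1.96; inactive = 1.96 or below.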 A selection follows.
Each compound was assayed on HepG2 Srxn1-GFP reporter cells (+30 nM CDDO-Me) (assay: Srxn1-GFP intensity median modified Z-score relative to plate median; higher = stronger NRF2 / oxidative stress reporter activation, active = hit call of the paper). Settings: 10 µM; exposure time: 24h.
Outline: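 HepG2 Srxn1-GFP BAC reporter cells (20,000 per well, 96-well plates) were co-exposed to an NRF2 activator at 30 nM and compound at 10 μM (≤0.1% DMSO) for 24 h in three replicate plates. After formaldehyde fixation and Hoechst staining, confocal images were analysed per cell for cytoplasmic GFP, excluding images with under 100 cells. The value is the median over replicates of the per-plate modified Z-score of GFP intensity. Scaling used 1.4826 × median absolute deviation.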

Srxn1-GFP intensity median modified Z-score, active:
COc1c(C/C=C(\C)CCC(=O)O)c(O)c2c(O)occ2c1C [euspeclibcmpd334] 11.8
CCCCCCCCCCCCC[N+](C)(C)Cc1ccccc1 [euspeclibcmpd590] 3.29
O=C(C=Cc1ccc(O)c(O)c1)OCCc1ccccc1 [euspeclibcmpd1775] 3.45
O=C1OCCc2oc(O)cc21 [euspeclibcmpd1348] 33
O=C1/C(=C\c2cccs2)CC/C1=C\c1cccs1 2.51
CCCCCCCCCCCCCCCCC(C(=O)O)C(O)(CC(=O)O)C(=O)O (stereo unspecified) [euspeclibcmpd1735] 3.83
Clc1ccc(COC(Cn2ccnc2)c2ccc(Cl)cc2Cl)cc1 (stereo unspecified) [euspeclibcmpd413] 15.1
CC1=CC(=O)c2ccccc2C1=O [euspeclibcmpd446] 5.02
CN(C)N=Nc1[nH]cnc1C(N)=O [euspeclibcmpd80] 60.7
c1ccc2c(Cc3c[nH]c4ccccc34)c[nH]c2c1 [euspeclibcmpd2024] 18.3
CC/C(=C(\c1ccccc1)c1ccc(OCCN(C)C)cc1)c1ccccc1 [euspeclibcmpd285] 43.4
CCC(C)[C@H]1O[C@]2(C=C[C@@H]1C)C[C@@H]1C[C@@H](C/C=C(\C)[C@@H](OC3C[C@H](OC)C(O[C@H]4C[C@H](OC)[C@@H](O)[C@H](C)O4)[C@H](C)O3)[C@@H](C)/C=C/C=C3\CO[C@@H]4[C@H](OC)C(C)=CC(C(=O)O1)[C@]34O)O2 (stereo partly specified) [euspeclibcmpd1403] 5.69
CC[C@]1(O)CC2CN(CCc3c([nH]c4ccccc34)[C@@](C(=O)OC)(c3cc4c(cc3OC)N(C)[C@H]3[C@@](O)(C(=O)OC)[C@H](OC(C)=O)[C@]5(CC)C=CCN6CC[C@]43[C@@H]65)C2)C1 (stereo partly specified) [euspeclibcmpd320] 25.8

Srxn1-GFP intensity median modified Z-score, inactive:
CO[C@@]1(NC(O)=c2sc(=C(C(N)=O)C(=O)O)s2)C(=O)N2C(C(=O)O)=C(CSc3nnnn3C)CSC21 (stereo partly specified) [euspeclibcmpd474] -0.0789
N=C(N)NCCCC(N)C(=O)O (stereo not drawn) [euspeclibcmpd695] -0.363
CCc1cn(C2OCC(O)C2CO)c(=O)[nH]c1=O (stereo unspecified) [euspeclibcmpd543] -0.196
c1coc(CN=c2[nH]cnc3[nH]cnc23)c1 [euspeclibcmpd1534] 0.144
Nc1ccc(S(N)(=O)=O)cc1 [euspeclibcmpd1042] -0.418
CC(C)=CCC=C(C)C=Cc1c(C)c(O)c2ccccc2c1O [euspeclibcmpd1484] -0.304
Cc1cc(C(=O)NCCCn2cncn2)no1 1.31
O=C(CCCN1CCN(c2ccccn2)CC1)c1ccc(F)cc1 [euspeclibcmpd1317] 0.00738
CC(N=C(N=c1cc[nH]cc1)NC#N)C(C)(C)C (stereo unspecified) [euspeclibcmpd960] 0.333
CN=C(C[N+](=O)[O-])NCCSCc1ccc(CN(C)C)o1 [euspeclibcmpd2160] -0.118
CN1C/C(=C/c2cccs2)C(=O)/C(=C/c2cccs2)C1 1.25
O=c1[nH]cnc2c1ncn2C1O[C@H](CO)[C@@H](O)[C@H]1O (stereo partly specified) [euspeclibcmpd1256] -0.544
Cc1cc[nH]c(=NS(=O)(=O)c2ccc(N)cc2)n1 [euspeclibcmpd275] -0.506
COc1cc(OC)c2c(=O)c(O)c(-c3ccc(OC)c(OC)c3)oc2c1 [euspeclibcmpd2117] -0.572
O=c1ccc2ccccc2o1 [euspeclibcmpd1076] -0.351
O=C(O)CCCCCCCC(O)C(O)CCCCCCO (stereo not drawn) [euspeclibcmpd1577] -0.245
O=c1c2c3c(sc2nc(SCc2ccc(Cl)c(Cl)c2)n1-c1ccccc1)CCCC3 1.55
COc1cc(OC)c2c(=O)cc(-c3ccccc3)oc2c1 [euspeclibcmpd1677] 0.503
O=S1(=O)CCC(N(C2CC2)S(=O)(=O)c2ccc(F)c(Cl)c2)C1 (stereo unspecified) 1.31
O=C(Nc1nc(-c2ccc(F)c(F)c2)cs1)c1cc(F)c(F)cc1[N+](=O)[O-] 0.285
CN1CCN(C2N=c3cc(Cl)ccc3=Nc3ccccc32)CC1 (stereo unspecified) [euspeclibcmpd804] 0.387
CC(=O)C1CCC2C3CC=C4C[C@@H](O)CC[C@]4(C)C3CC[C@]12C (stereo partly specified) [euspeclibcmpd1041] 0.815
C[C@@H]1CC2C3CC(F)=C4CC(=O)C=C[C@]4(C)[C@@]3(F)[C@@H](O)C[C@]2(C)[C@@]1(O)C(=O)CO (stereo partly specified) [euspeclibcmpd415] -0.177
CN1C2CC[C@H]1C[C@@H](OC(=O)C(O)c1ccccc1)C2 (stereo partly drawn) [euspeclibcmpd2075] 0.0546
CC(=O)Nc1c(I)c(NC(C)=O)c(I)c(C(=O)O)c1I [euspeclibcmpd867] -0.167
CCOC(=O)c1ccc(O)cc1 [euspeclibcmpd974] -0.257
CN1CCC(=C2c3ccccc3Sc3ccccc32)CC1 [euspeclibcmpd1250] 0.25
N=c1[nH]c(=O)c2ncn(COCCO)c2[nH]1 [euspeclibcmpd586] 0.00752
C[C@H](CCC(=O)O)[C@H]1CCC2C3C(CC[C@@]21C)[C@@]1(C)CC[C@@H](O)C[C@H]1C[C@@H]3O (stereo partly specified) [euspeclibcmpd2109] -0.352
COc1cc2[nH]c(N(C)CCCNC(=O)C3CCCO3)nc(=N)c2cc1OC (stereo unspecified) [euspeclibcmpd2275] -0.081
COC(=O)C[C@H]1C(C)(C)[C@@H](OC(C)=O)C2CC3C4CC(=O)O[C@@H](c5ccoc5)[C@]4(C)CCC3[C@@]1(C)C2=O (stereo partly specified) [euspeclibcmpd1596] 1.31
N=c1[nH]c(N2CCCCC2)cc(N)[n+]1[O-] [euspeclibcmpd792] -0.234
NC(=O)NC(CC(=O)O)C(=O)O (stereo unspecified) 1.02
CC(=O)/N=c1\sc(S(N)(=O)=O)nn1C [euspeclibcmpd555] 0.456
NC(=O)c1ncn(C2O[C@H](CO)[C@@H](O)[C@H]2O)c1N (stereo partly specified) [euspeclibcmpd855] 0.445
O=C(O)C1O[C@@H](Oc2cc3oc(-c4ccccc4)cc(=O)c3c(O)c2O)[C@H](O)[C@@H](O)[C@@H]1O (stereo partly drawn) [euspeclibcmpd2123] -0.648
COc1cc(=NS(=O)(=O)c2ccc(N)cc2)[nH]cn1 [euspeclibcmpd400] -0.55
NC[C@@H]1O[C@H](O[C@@H]2[C@@H](CO)OC(O[C@@H]3[C@@H](O)[C@H](N)C[C@H](N)[C@H]3O[C@H]3O[C@H](CO)[C@@H](O)[C@H](O)[C@H]3N)[C@@H]2O)[C@H](N)[C@@H](O)[C@@H]1O (stereo partly specified) [euspeclibcmpd563] -0.129
C=C(C)[C@@H]1CC[C@]2(C)CC[C@]3(C)[C@@H](CCC4[C@@]5(C)CC[C@H](OC(C)=O)C(C)(C)C5CC[C@]43C)C12 (stereo partly specified) [euspeclibcmpd1452] -0.35
CCC(N)C12CC3CC(CC(C3)C1)C2 (stereo unspecified) 0.333
NCCCS(=O)(=O)O [euspeclibcmpd386] -0.0155
O=C(O)C1CC([C@H]2CCCCN2)CN2CCCCC12 (stereo partly specified) [euspeclibcmpd1560] 0.315
CCC(=O)c1c(O)cc(O)cc1O [euspeclibcmpd1034] 0.366
O=c1c(O)c(-c2ccc(O)c(O)c2)oc2c(O[C@@H]3O[C@H](CO)[C@H](O)[C@@H](O)[C@H]3O)c(O)cc(O)c12 [euspeclibcmpd1755] -0.613
CSC1(CNC(=O)Nc2cnn(C)c2Cl)CC1 1.35
CC(=O)O[C@@]12CO[C@@H]1C[C@H](O)[C@@]1(C)C(=O)C(=O)C3C(C)[C@@H](OC(=O)[C@@H](O)[C@@H](NC(=O)OC(C)(C)C)c4ccccc4)C[C@@](O)([C@@H](OC(=O)c4ccccc4)C12)C3(C)C (stereo partly specified) [euspeclibcmpd1130] 1.49
O=C1C(CCC(O)c2ccc(F)cc2)[C@@H](c2ccc(O)cc2)N1c1ccc(F)cc1 (stereo partly drawn) [euspeclibcmpd714] 1.03
Cc1cc(=NC(=O)C2C(=O)c3ccccc3S(=O)(=O)N2C)[nH]o1 (stereo unspecified) [euspeclibcmpd552] -0.344
C[C@]12CCC(=O)CC1=CCC1C2[C@@H](O)C[C@@]2(C)C1CC[C@]2(O)C(=O)CO (stereo partly specified) [euspeclibcmpd5] -0.578
NC(C(=O)C(=O)O)C(O)O (stereo unspecified) [euspeclibcmpd1337] -0.207
O=C1O[C@H](C(O)CO)C(O)=C1O (stereo partly specified) [euspeclibcmpd2046] -0.841
O=C(O)c1cc(O)c(O)c(O)c1 [euspeclibcmpd1010] -0.0488
CC(=O)OC1(C(C)=O)CCC2C3=CC(Cl)=C4CC(=O)C5CC5C4(C)C3CCC21C (stereo not drawn) [euspeclibcmpd1971] -0.163
C[C@]12CCC3c4ccc(O)cc4CCC3C1CC[C@@H]2OC(=O)CCC1CCCC1 (stereo partly specified) [euspeclibcmpd116] -0.256
COc1cc(OC)c2c(=O)c(OC)c(-c3ccccc3)oc2c1 [euspeclibcmpd1625] 1.58
CC(C=CC1(O)C(C)=CC(=O)CC1(C)C)=CC(=O)O (stereo unspecified) [euspeclibcmpd1542] 0.012
CC(=O)OC1CCC2(C)C(=CC=C3C2CCC2(C)C3CCC2C(C)/C=C/C(C)C(C)C)C1(C)C (stereo unspecified) [euspeclibcmpd1343] 1.93
CC1(C)S[C@@H]2[C@H](N3C(=O)C(c4ccccc4)NC3(C)C)C(=O)N2C1C(=O)O (stereo partly drawn) [euspeclibcmpd2360] -0.502

Source: the supplement of paper PMC10498489
